Experimental findings from PubChem BioAssay AID1768 (National Center for Advancing Translational Sciences (NCATS), 2009) are described below.

Hit rate of the full screen: of about 270,000 compounds, about 620 (0.23%) were called active. About 12% were inconclusive and are not listed. The list comes from a sample in which actives are over-represented; it also holds similar structures and randomly drawn compounds. Unmarked numbers belong to inactive results. Calls come from the whole dose curve; as a rule, active = well fitted inhibition curve with a large enough effect in the polarisation, with a control signal flat (not every such curve was filed as active); inconclusive = small, poorly fitted or top-dose-only effect, or effect the other way, or a change in a side signal; inactive = no such curve, though single readings can be large or run the other way; the % refers to the polarisation.
Potency is the fitted concentration of half-maximal effect.

Chain of Menin (Homo sapiens) (O00255 whole entry, looked up): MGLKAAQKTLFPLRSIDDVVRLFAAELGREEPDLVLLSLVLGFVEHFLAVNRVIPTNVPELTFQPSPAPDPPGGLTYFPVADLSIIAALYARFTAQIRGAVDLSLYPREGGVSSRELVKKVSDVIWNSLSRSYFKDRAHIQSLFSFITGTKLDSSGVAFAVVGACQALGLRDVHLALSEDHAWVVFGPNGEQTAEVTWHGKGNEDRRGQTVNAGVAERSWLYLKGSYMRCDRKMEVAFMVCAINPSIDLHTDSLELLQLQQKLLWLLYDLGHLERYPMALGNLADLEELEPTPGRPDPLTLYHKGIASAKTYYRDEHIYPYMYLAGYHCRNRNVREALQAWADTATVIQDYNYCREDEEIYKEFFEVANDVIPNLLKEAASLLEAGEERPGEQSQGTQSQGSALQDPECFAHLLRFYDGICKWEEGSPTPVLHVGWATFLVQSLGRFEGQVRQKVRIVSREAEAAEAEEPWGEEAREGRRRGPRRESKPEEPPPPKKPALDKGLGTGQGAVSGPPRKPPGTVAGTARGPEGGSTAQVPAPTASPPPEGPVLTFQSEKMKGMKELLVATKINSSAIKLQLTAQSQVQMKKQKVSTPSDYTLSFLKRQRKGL

This experiment deals with Menin (Homo sapiens) (UniProt O00255). The experiment is described as follows: qHTS Assay for Inhibitors Targeting the Menin-MLL Interaction in MLL Related Leukemias: Competition With Texas Red Labeled MLL-derived Mutant Peptide. For FP activity change, negative = inhibition: % of control where 0% means no effect. The conditions noted are these: fluorescence polarization; series mostly up to 61.6 µM; FP activity change, negative = inhibition: at the top concentration. An excerpt:
qHTS Assay for Inhibitors Targeting the Menin-MLL Interaction in MLL Related Leukemias NIH Chemical Genomics Center [NCGC] NIH Molecular Libraries Probe Centers Network [MLPCN] MLPCN Grant: MH084875-01A1 Assay Submitter (PI): Jolanta Grembecka, Tomasz Cierpicki, University of Virginia Translocations of the MLL (Mixed Lineage Leukemia) gene are frequently found in human leukemias affecting both children and adults. Fusion of MLL to one of more than 60 genes results in generation of oncogenic proteins upregulating Hox genes, which are vital to blood cell development. Patients harboring fusion of the MLL gene suffer from aggressive leukemias and respond poorly to available therapies. All of the oncogenic fusion proteins have a preserved N-terminal fragment of MLL that has been identified to interact with menin. It has been recently discovered that association with menin is critical to the leukemogenic activity of the MLL fusion oncoproteins. Selective targeting of the menin-MLL interaction could provide an attractive therapeutic approach to develop novel drugs for MLL-related leukemias. Small molecules blocking the menin-MLL interaction should reverse the oncogenic potential of MLL fusion proteins. We have developed and optimized a fluorescence polarization-based assay for the identification of Menin-MLL inhibitors. The assay was run employing two different MLL-derived peptides. The present assay uses a 12 amino acid peptide labeled with fluorescein at its N-terminus. This peptide consists of the menin high affinity binding motif from MLL and is potently bound by menin. Another peptide with a mutated sequence, labeled with Texas Red, was used in parallel as a less stringent screen for inhibitors.
The Menin protein, the MLL-wild type (w.t.) derived peptide (N-terminal 12 amino acids), the MLL-derived peptide labeled with Texas Red and the MLL-w.t. peptide labeled with Fluorescein were kindly supplied by laboratory of Dr. Jolanta Grembecka, University of Virginia. All protein and peptide solutions were stored in single use aliquots at -80C. The Eu3+ Cyrptate-conjugated mouse monoclonal antibody anti-6 Histidine (Eu3+-AB) and the Streptavidin-XL665 conjugate (XL665) were purchased from Cisbio International (Bedford, MA). All antibody and XL665 conjugate solution stocks were stored in single use aliquots at -20C. The Buffer components for all assays were purchased from Sigma-Aldrich (St. Louis, MO) and Invitrogen (Carlsbad, CA). FP Assay Reagents: 1. FP reaction buffer: 50 mM Tris-HCl pH 7.5, 50 mM NaCl, 1mM DTT. Before use, 0.05% BSA is added. 2. Menin protein, MLL-w.t. labeled with fluorescein, MLL-mutant peptide labeled with texas red. Stored in singe use aliquots at -80C. 3. MLL-w.t. unlabeled peptide as positive control: 10 uM final in FP buffer. FP Assay Procedure: 1. Prepare Menin at 200 nM, MLL-w.t.-fluorescein at 25 nM, and MLL-mutant-texas red at 50 nM mixture in FP buffer. 2. Prepare Menin at 200 nM, MLL-w.t.-fluorescein at 25 nM, MLL-mutant-texas red at 50 nM, and 10 uM MLL-w.t. unlabeled mixture in FP buffer. 3. Prepare MLL-w.t.-fluorescein at 25 nM and MLL-mutant-texas red at 50 nM mixture in FP buffer. 3. Dispense 4 ul per well of reagent in step 1 in columns 2, 4 - 48 in a black 1536 well plate, dispense 4 ul per well of reagents from steps 2 and 3 in columns 1 and 3 respectively. Incubate plate at ambient for 15 minutes. 4. Transfer 23 nl per well of compound to plate and incubate at ambient for 1 hr. 5. Read fluorescence polarization for each label using the PerkinElmer Envision. Envision protocol for fluorescein: FITC FP Dual Enh Mirror, Excitation filter 480, Emission filter (1) P-pol 535, Emission filter (2) S-pol 535 Envision protocol for texas red: FP Dual Enh Mirror, Excitation filter 555, Emission filter (1) P-pol 632, Emission filter (2) S-pol 632
Background: Quantitative high-throughput screening tests each substance at several concentrations.
In the case of `CCOc1ccccc1NC(=S)N1CCN(c2cccc(C)c2C)CC1`, the “FP activity change, negative = inhibition” value was -1.61%. Same read-out and setting: the value for `Cc1nnc(NC(=O)C(c2ccccc2)c2ccccc2)s1` was -23.4%; that for `CCc1ccc(S(=O)(=O)N/N=C\c2ccc([N+](=O)[O-])o2)cc1` was 35.3%. `Cc1ccc(C(=O)NNC(=O)c2cc3cc4ccccc4nc3s2)cc1`: the Potency was 17.8 µM (active).

Regarding `CCOCCCNc1nc(-c2ccccc2)nc2ccccc12`, the “FP activity change, negative = inhibition” value is 19.4%. With `O=C1CCC(C(=O)N2CCN(c3ccccc3Cl)CC2)CN1CC1CCCCC1` (configuration not stated), the “FP activity change, negative = inhibition” value is -14.6%. Still for that read-out and setting: the same measure for `COc1cc(/C=C2\SC(=O)NC2=O)ccc1OCc1ccc(Cl)nc1`: 3.5%; for `Cc1cc(=O)oc2c(C)c(OC(C)C(=O)NC3CCN(Cc4ccccc4)CC3)ccc12` (configuration not stated): -2.55%; for `CC(CC(=O)N1CCN(c2ccccc2)CC1)S(=O)(=O)c1ccc2c(c1)NC(=O)CS2` (configuration not stated): 2.06%. As for `Cc1cccn2c(=O)c(/C=C3\SC(=S)N(CC(C)C)C3=O)c(NCCCOC(C)C)nc12`, the Potency is 28.2 µM (active).

In the case of `NC(=O)c1ccc(Nc2ccc3c(c2)CCC3)c([N+](=O)[O-])c1`, the “FP activity change, negative = inhibition” value is -23.3%. The same measure, in the same setting: the value for `COc1ccc(NC(=O)NCCN2CCN(c3ccc(C)cc3)CC2)c(Cl)c1` was 0.531%; that for `CCOc1ccccc1NC(=S)NC(=O)CCc1ccccc1` was 5.54%. Same read-out and setting: the value for `C/C(=N\NC(=O)c1ccoc1C)c1ccccc1O` was 4.06%. Still for that read-out and setting: the value for `COc1ccc(NC(=O)c2cc(-c3cc(OC)c(OC)c(OC)c3)nc3ccccc23)c(OC)c1` was 13.1%. As for `CCCNC(=O)c1ccc(N2CCC3(CC2)CC(c2ccc(Cl)cc2)=NO3)c([N+](=O)[O-])c1`, the “FP activity change, negative = inhibition” value is -0.331%. Same read-out and setting: the value for `Cc1c(C)c2c(OCC(=O)NCCCO)cc3c(c2oc1=O)CCC(C)(C)O3` was -20.7%; that for `C=CCn1c(C23CC4CC(CC(C4)C2)C3)n[nH]c1=S` was -20.5%. The same measure, in the same setting: the value for `c1ccc(Cc2ccc(OCCn3ccnc3)cc2)cc1` was -10.6%. Same read-out and setting: the same measure for `CCOC(=O)c1csc(CCNC(=O)c2oc3c(Cl)cc(C)cc3c2C)n1`: -13.1%.

Regarding `COc1cccc(N(CC(=O)NCc2ccccc2)C(=O)CCC(=O)Nc2nccs2)c1`, the “FP activity change, negative = inhibition” value is -4.88%.

Consider `CCCOc1ccc(N/C=C/C(=O)C(C)(C)C)cc1`, for which the “FP activity change, negative = inhibition” value was 1.33%. Take `COc1ccc(NC(=O)c2sc3nc(C)nc(N4CCN(c5ccccn5)CC4)c3c2C)c(OC)c1`: the “FP activity change, negative = inhibition” value was -4.1%. `O=C(CN1C(=O)COc2ccc(Cl)cc21)N1CCOCC1`: the “FP activity change, negative = inhibition” value was 1.36%.

Turning to `COC(=O)C(CC(C)C)NS(=O)(=O)c1cc(Br)ccc1Br` (configuration not stated), the “FP activity change, negative = inhibition” value was -7.91%. The same measure, in the same setting: the value for `COc1ccccc1NC(=O)c1cc(N2C(=O)C3C4CCC(C4)C3C2=O)ccc1Cl` (configuration not stated) was 19.8%; that for `CCCNC(=O)CCc1c(C)nc2c(c(C)nn2-c2ccc(C)cc2)c1C` was 11.6%.

Turning to `Cc1ccc(N(Cc2cc3ccccc3[nH]c2=O)C(=O)c2cccs2)cc1`, the “FP activity change, negative = inhibition” value is 0.868%. Still for that read-out and setting: the value for `O=C(NCC1CC1)C1(C(F)(F)F)C/C(=C\CCO)CCCO1` (configuration not stated) was -11.6%; that for `COCCNC(=O)COc1ccc(N(C)S(=O)(=O)c2ccc3ccccc3c2)cc1` was 0.697%. Still for that read-out and setting: the same measure for `COc1ccc(-c2nc3ccccc3c(=O)n2CCc2ccc(O)cc2)cc1`: 4.36%; for `CC1C(=O)C(C)C(c2ccc(O)cc2)NC1c1ccc(O)cc1` (configuration not stated): 20.1%.
